Measured values published in PubChem BioAssay (NCATS).
Calls of active or inactive are those of the source. Calls follow the shape of the full dose curve.

Settings: Ebola virus entry cell assay, ratio channel

Structure (SMILES) | AC50 | outcome
CN1CCC(=C2c3ccccc3C=Cc3ccccc32)CC1 | 14.1 µM (active) | –
CN/C(=C\[N+](=O)[O-])NCCSCc1ccc(CN(C)C)o1 | – | inactive
CO/N=C1\CN(c2nc3c(cc2F)c(=O)c(C(=O)O)cn3C2CC2)CC1CN (stereo not drawn) | – | inactive
CCCCCOC(=O)Nc1nc(=O)n([C@@H]2O[C@H](C)[C@@H](O)[C@H]2O)cc1F | – | inactive
Cc1ccc(C)c(OCCCC(C)(C)C(=O)O)c1 | – | inactive
COc1cc2ncnc(Nc3ccc(F)c(Cl)c3)c2cc1OCCCN1CCOCC1 | 15.8 µM (active) | –
COc1cc(C(C)=O)ccc1OCCCN1CCC(c2noc3cc(F)ccc23)CC1 | – | inactive
NS(=O)(=O)Cc1noc2ccccc12 | – | inactive
CC[C@]1(O)C[C@H]2CN(CCc3c([nH]c4ccccc34)[C@@](C(=O)OC)(c3cc4c(cc3OC)N(C=O)[C@H]3[C@@](O)(C(=O)OC)[C@H](OC(C)=O)[C@]5(CC)C=CCN6CC[C@]43[C@@H]65)C2)C1 | 0.112 µM (active) | –
CN1CCN(CCCN2c3ccccc3Sc3ccc(C(F)(F)F)cc32)CC1 | 3.98 µM (active) | –
C=C(CC)C(=O)c1ccc(OCC(=O)O)c(Cl)c1Cl | – | inactive
CN(C)CCC=C1c2ccccc2C=Cc2ccccc21 | 12.6 µM (active) | –
CC(C)(C)C(=O)OCOP(=O)(COCCn1cnc2c(N)ncnc21)OCOC(=O)C(C)(C)C | – | inactive
O=C1CCc2ccc(OCCCCN3CCN(c4cccc(Cl)c4Cl)CC3)cc2N1 | 14.1 µM (active) | –
COc1ccc(OC)c(C(O)CNC(=O)CN)c1 (stereo not drawn) | – | inactive
O=C(c1ccccc1)c1ccc2n1CCC2C(=O)O (stereo not drawn) | – | inactive
Cc1ccc(NC(=O)c2ccc(CN3CCN(C)CC3)cc2)cc1Nc1nccc(-c2cccnc2)n1 | 28.2 µM (active) | –
O=C(O)C1(C(=O)O)CCC1.[NH2-].[NH2-].[Pt+2] | – | inactive
CN(C)c1ccc(O)c2c1C[C@H]1C[C@H]3[C@H](N(C)C)C(=O)C(C(N)=O)=C(O)[C@@]3(O)C(=O)C1=C2O | – | inactive

Structure (SMILES) | AC50 | outcome
Cc1nc2n(c(=O)c1CCN1CCC(c3noc4cc(F)ccc34)CC1)CCCC2 | – | inactive
O=C1c2cccc3c2[C@H](CCC3)CN1[C@@H]1CN2CCC1CC2 | – | inactive
CCCNC(=O)NS(=O)(=O)c1ccc(Cl)cc1 | – | inactive
Cc1cccc(C)c1OCC(C)N (stereo not drawn) | – | inactive
CCN(CC)CCOC(=O)C1(C2CCCCC2)CCCCC1 | 15.8 µM (active) | –
O=C1N=C(O)CN1/N=C/c1ccc(-c2ccc([N+](=O)[O-])cc2)o1 | – | inactive
COCCCOc1cc(C[C@@H](C[C@H](N)[C@@H](O)C[C@H](C(=O)NCC(C)(C)C(N)=O)C(C)C)C(C)C)ccc1OC | – | inactive
Cc1cn[nH]c1 | – | inactive
COc1ccccc1OCC(O)COC(N)=O (stereo not drawn) | – | inactive
O=C(O)c1ccc(-n2nc(-c3ccccc3O)nc2-c2ccccc2O)cc1 | – | inactive
CC[C@@H](CO)NC(=O)[C@@H]1C=C2c3cccc4c3c(cn4C)C[C@H]2N(C)C1 | – | inactive
C[C@H]1c2cccc(O)c2C(O)=C2C(=O)[C@]3(O)C(O)=C(C(N)=O)C(=O)[C@@H](N(C)C)[C@@H]3[C@@H](O)[C@@H]21 | – | inactive
O=C1NC(c2ccccc2)(c2ccccc2)C(=O)N1COP(=O)(O)O | – | inactive
CN1CCC[C@@H]1Cc1c[nH]c2ccc(CCS(=O)(=O)c3ccccc3)cc12 | – | inactive
OCCOCCN1CCN(C(c2ccccc2)c2ccc(Cl)cc2)CC1 (stereo not drawn) | – | inactive
CN(C)CCc1c[nH]c2ccc(CS(=O)(=O)N3CCCC3)cc12 | – | inactive
Cc1ccc(S(=O)(=O)NC(=O)NN2CCCCCC2)cc1 | – | inactive
NS(=O)(=O)c1cc2c(cc1C(F)(F)F)NCNS2(=O)=O | – | inactive
CC(C)OC(=O)C(C)(C)Oc1ccc(C(=O)c2ccc(Cl)cc2)cc1 | – | inactive
